Rows were chosen to be rich in hits. Some 2% of all compounds tested hit in one or more screens of this group.
ID4 SMM: binders of human ID4 protein, primary screen, biochemical, small molecule microarray, single point. calls only. Flag-ID4 binding, fluorescence F/B. AID 624137, 2012. 31,000 compounds, 1.2% hits. DNA-binding protein inhibitor ID-4 (Homo sapiens), P47928; call rule not given here;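 also: a binder raises fluorescence above local background on the spot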
Target sequence (P47928 whole entry, looked up): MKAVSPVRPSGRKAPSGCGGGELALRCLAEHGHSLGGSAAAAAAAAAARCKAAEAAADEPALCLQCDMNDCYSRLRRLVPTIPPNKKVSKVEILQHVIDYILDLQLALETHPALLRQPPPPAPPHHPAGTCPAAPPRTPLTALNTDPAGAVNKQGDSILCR
STK33 inh: STK33 kinase inhibitors, primary screen, biochemical, luminescence, ADP-Glo, MBP substrate. Serine/threonine-protein kinase 33 (Homo sapiens), Q9BYT3. inhibition, % at 12.5 µM. 27,000 compounds, 0.44% hits. AID 2322, 2010; in the data active = inhibition above about 20%; inconclusive = no clear call, values can overlap the other calls
mut p53 react: mutant p53 pathway re-activators, primary screen, cell-based, SW480, luciferase, single point, HTS | activation, % at 9.98 µM | 28,000 compounds, 1.5% hits | SW480 PUMA-promoter luciferase, p53 mutant reactivation; in the data active = activation above about 52%; inconclusive = no clear call, values can overlap the other calls
Each line names hits and unclear results; the compound was inactive in the other large screens.

COc1ccc(CN(C)C[C@@H]2Oc3ccc(NC(=O)Cc4cn(C)c5ccccc45)cc3C(=O)N([C@H](C)CO)C[C@@H]2C)cc1	none (no result: STK33 inh)
CCOc1ccccc1NC(=O)CN1C(=O)c2cccc3cccc1c23	none
COc1cccc(OCCSc2nc(N)cc(N)n2)c1	mut p53 react 64
O=C(COc1ccc(CO)cc1)Nc1ccccc1	mut p53 react 66
O=C(COc1ccc([N+](=O)[O-])cc1)Nc1ccc2oc(-c3cccc(Br)c3)nc2c1	none
Cc1noc(C)c1NC(=O)N(C)C[C@@H]1OCCCC[C@H](C)Oc2ccc(NS(=O)(=O)c3cn(C)cn3)cc2C(=O)N([C@@H](C)CO)C[C@H]1C	none (no result: STK33 inh)
C[C@@H]1CN([C@H](C)CO)C(=O)c2cc(NC(=O)Cc3cn(C)c4ccccc34)ccc2O[C@H]1CN(C)C(=O)Nc1ccccc1	none (no result: STK33 inh)
CC(Sc1nc(-c2ccccc2)c(C#N)c(=O)[nH]1)C(=O)Nc1cccc(Cl)c1 (stereo unspecified)	none
COc1ccccc1NC(=O)CSc1nnc(-c2ccc([N+](=O)[O-])cc2)n1-c1ccccc1	none
O=C(COc1ccccc1[N+](=O)[O-])Nc1ccc2oc(-c3ccc(F)cc3Cl)nc2c1	mut p53 react 51
C[C@@H]1CN([C@@H](C)CO)C(=O)CCCn2nncc2CO[C@@H]1CN(C)C(=O)Nc1ccccc1F	none
c1ccc(-c2cnc(SCc3nc4ccccc4[nH]3)[nH]2)cc1	none
O=S1(=O)NC(=NCCCCO)c2ccccc21	none
Cc1ccc(NC(=O)CSc2nnc(-c3ccco3)n2C)c(Br)c1	none
COc1ccc(N2C(=O)CC(SCC(=O)Nc3ccc(C)c(C)c3)C2=O)cc1 (stereo unspecified)	none
CCn1c(SCC(=O)Nc2ccc(Cl)cc2Cl)nnc1-c1ccccc1	none
C[C@H](CO)N1C[C@H](C)[C@@H](CN(C)C(=O)c2ccccc2)OCCCC[C@H](C)Oc2ccc(NS(C)(=O)=O)cc2C1=O	ID4 SMM active (no result: STK33 inh)
CC(=O)Nc1ccc(NC(=O)CSc2nnc(-c3ccc(N)cc3)n2C)cc1	none
Cc1nnn(C23CC4CC(CC(C(=O)NC5CCCCCC5)(C4)C2)C3)n1	none (no result: STK33 inh)
Cc1cc(Br)ccc1NC(=O)Cn1ccc([N+](=O)[O-])n1	none
COc1cccc2cc(C(=O)Nc3cccc(Cn4cccn4)c3)c(=O)oc12	mut p53 react 56.9
CCC(SC1=NCCS1)C(=O)Nc1ccc(-c2nc3ccc(C)cc3s2)cc1 (stereo unspecified)	mut p53 react inconclusive
Cc1noc(C)c1NC(=O)N(C)C[C@@H]1OCCCC[C@@H](C)Oc2ccc(NS(=O)(=O)c3cccs3)cc2C(=O)N([C@H](C)CO)C[C@H]1C	ID4 SMM active (no result: STK33 inh)
O=C(COc1ccc(Br)cc1CO)Nc1ccccc1	mut p53 react 127
O=c1c(O)c(-c2ccccc2)oc2cc(O)cc(O)c12	none (no result: ID4 SMM)
O=C(Nc1ccccc1C(=O)OCc1cccc(C(=O)c2ccccc2)c1)c1ccccc1	none
Cc1[nH]c2ccccc2c1C(=O)CSc1nc2ccccc2o1	none
O=C(CSc1nc(-c2ccccc2)cc(=O)[nH]1)Nc1ccccc1	none
CN(C)CCCn1cc(C2=C(c3c[nH]c4ccccc34)C(=O)NC2=O)c2ccccc21	STK33 inh 114 (no result: mut p53 react)
Cc1noc(C)c1NC(=O)N(C)C[C@@H]1OCCCC[C@@H](C)Oc2ccc(NS(=O)(=O)c3cccs3)cc2C(=O)N([C@@H](C)CO)C[C@H]1C	none (no result: STK33 inh)
C[C@@H]1CN([C@@H](C)CO)C(=O)CCCn2nncc2CO[C@H]1CN(C)S(C)(=O)=O	none (no result: ID4 SMM, mut p53 react)
C=C1C(=O)O[C@@H]2/C=C(/COC(C)=O)CC/C=C(/CO)CC[C@@H]12	none (no result: ID4 SMM, mut p53 react)
CCn1c(SCC(=O)Nc2ccc(C(=O)O)cc2)nnc1-c1ccc(C)cc1	none
O=C(O)c1cn(C2CC2)c2cc(N3CCNCC3)c(F)cc2c1=O	none (no result: mut p53 react)
O=[N+]([O-])c1ccc(OCc2nc(-c3ccccn3)no2)cc1	none
COc1ccc(S(=O)(=O)N(C)CC(=O)Nc2cccc(C)c2C)cc1Cl	none
Cc1ccc2nc(-c3ccc(NC(=O)C(C)Oc4ccc5c(C)cc(=O)oc5c4)cc3)sc2c1 (stereo unspecified)	mut p53 react 77.0
CNC[C@@H]1Oc2c(NC(=O)c3ccc(-c4nccs4)cc3)cccc2C(=O)N([C@H](C)CO)C[C@@H]1C	none (no result: STK33 inh)
COc1ccc(CN(C)C[C@@H]2Oc3ccc(NC(=O)Cc4cn(C)c5ccccc45)cc3C(=O)N([C@@H](C)CO)C[C@@H]2C)cc1	ID4 SMM active
O=C(COc1ccccc1Cl)Nc1ccc2oc(-c3ccc(F)cc3Cl)nc2c1	none
COc1ccc(N2C(=O)CC(SCC(=O)Nc3c(C)cccc3C)C2=O)cc1 (stereo unspecified)	ID4 SMM active
Cc1ccc2nc(-c3ccccn3)cc(C(=O)Nc3ccc(S(=O)(=O)N4CCOCC4)cc3)c2c1	ID4 SMM active
N#CC(C(=O)c1ccco1)c1nc2ccccc2[nH]1 (stereo unspecified)	STK33 inh 67 (no result: ID4 SMM, mut p53 react)
O=C(CSc1nc(-c2ccccc2)cc(=O)[nH]1)NCC1CCCO1 (stereo unspecified)	ID4 SMM active
Cc1[nH]c2ccccc2c1C(=O)CSc1nc2ccccc2[nH]1	mut p53 react 62
C[C@H]1CCCCO[C@@H](CN(C)C(=O)Nc2ccccc2)[C@@H](C)CN([C@@H](C)CO)C(=O)c2cc(NC(=O)c3ccncc3)ccc2O1	ID4 SMM active (no result: STK33 inh)
C[C@H]1CN([C@@H](C)CO)C(=O)CCCn2cc(nn2)CO[C@@H]1CN(C)CC1CCCCC1	ID4 SMM active (no result: mut p53 react)
COc1cc(NC(=O)COc2cc(C)c(Cl)c(C)c2)c(C(=O)O)cc1OC	none
O=C(COc1ccc([N+](=O)[O-])cc1)Nc1ccc(-c2nc3ccccc3o2)cc1	none
O=C(COc1ccc(CO)cc1Cl)Nc1ccc(F)cc1	none
CCCCc1c(-c2ccc(OC)cc2)[nH]c2nccnc12	none (no result: mut p53 react)
Cc1ccc(-n2c(C)nnc2SCC(=O)Nc2cccc(C)c2C)cc1	none
COc1cccc(NC(=O)CSc2nnc(-c3ccccc3F)n2-c2ccccc2)c1	none
Cn1c(=O)[nH]c(=O)c2c1ncn2CCNCc1ccco1	ID4 SMM active
O=C(NCc1nc2ccccc2[nH]1)C1=C[C@H](C2CC2)C[C@H](OCc2ccc(CO)cc2)O1	ID4 SMM active (no result: STK33 inh, mut p53 react)
O=C(Cn1cnc2sc3c(c2c1=O)CCCC3)Nc1ccccc1Br	none
COc1ccccc1-c1cc(=O)c2ccccc2o1	mut p53 react 138.0
O=C(COc1ccc(Br)cc1Cl)Nc1ccccc1[N+](=O)[O-]	none
CCCN1C(=O)C(O)(CC(=O)c2ccc(OC)c([N+](=O)[O-])c2)c2cc(Br)ccc21 (stereo unspecified)	none
Cc1cc2nn(-c3ccc(Cl)cc3)nc2cc1NC(=O)COc1ccccc1C	none
CCc1ccc(NC(=O)CN(C)S(=O)(=O)c2ccc3ccccc3c2)cc1	none
COc1cccc(OC)c1C(=O)Nc1cccc(-c2nc3ncccc3o2)c1	none
COc1c(C)c(OCC=C(C)C)cc(CO)c1CO	none (no result: ID4 SMM)
C[C@@H]1CN([C@@H](C)CO)C(=O)CCCn2cc(nn2)CO[C@@H]1CN(C)CC1CCCCC1	none (no result: mut p53 react)
